# Reference: ChEMBL document CHEMBL3988442, “University of Dundee, Small-Polar-MMV Screening Library” (2021)
# For some assays here: Entries with a potency or affinity are not part of this list.
# Tests used:
# Parameters in all cases: scale not given: direction of the effect not stated beside the values
# [1] = molecular target: Protein translocase subunit SecA (Escherichia coli (strain K12)) (UniProt P10408); test: Assay to Identify E. coli SecA ATPase Inhibitors; type: functional; conditions: 30 µM
# [2] = molecular target: T1, Ubiquitin-activating enzyme e1, putative (Leishmania donovani (strain BPK282A1)) (UniProt E9BSI1); test: Leishmania donovani Ubiquitin Activating Enzyme (LdE1); type: functional; conditions: 30 µM
# T1 sequence (whole entry): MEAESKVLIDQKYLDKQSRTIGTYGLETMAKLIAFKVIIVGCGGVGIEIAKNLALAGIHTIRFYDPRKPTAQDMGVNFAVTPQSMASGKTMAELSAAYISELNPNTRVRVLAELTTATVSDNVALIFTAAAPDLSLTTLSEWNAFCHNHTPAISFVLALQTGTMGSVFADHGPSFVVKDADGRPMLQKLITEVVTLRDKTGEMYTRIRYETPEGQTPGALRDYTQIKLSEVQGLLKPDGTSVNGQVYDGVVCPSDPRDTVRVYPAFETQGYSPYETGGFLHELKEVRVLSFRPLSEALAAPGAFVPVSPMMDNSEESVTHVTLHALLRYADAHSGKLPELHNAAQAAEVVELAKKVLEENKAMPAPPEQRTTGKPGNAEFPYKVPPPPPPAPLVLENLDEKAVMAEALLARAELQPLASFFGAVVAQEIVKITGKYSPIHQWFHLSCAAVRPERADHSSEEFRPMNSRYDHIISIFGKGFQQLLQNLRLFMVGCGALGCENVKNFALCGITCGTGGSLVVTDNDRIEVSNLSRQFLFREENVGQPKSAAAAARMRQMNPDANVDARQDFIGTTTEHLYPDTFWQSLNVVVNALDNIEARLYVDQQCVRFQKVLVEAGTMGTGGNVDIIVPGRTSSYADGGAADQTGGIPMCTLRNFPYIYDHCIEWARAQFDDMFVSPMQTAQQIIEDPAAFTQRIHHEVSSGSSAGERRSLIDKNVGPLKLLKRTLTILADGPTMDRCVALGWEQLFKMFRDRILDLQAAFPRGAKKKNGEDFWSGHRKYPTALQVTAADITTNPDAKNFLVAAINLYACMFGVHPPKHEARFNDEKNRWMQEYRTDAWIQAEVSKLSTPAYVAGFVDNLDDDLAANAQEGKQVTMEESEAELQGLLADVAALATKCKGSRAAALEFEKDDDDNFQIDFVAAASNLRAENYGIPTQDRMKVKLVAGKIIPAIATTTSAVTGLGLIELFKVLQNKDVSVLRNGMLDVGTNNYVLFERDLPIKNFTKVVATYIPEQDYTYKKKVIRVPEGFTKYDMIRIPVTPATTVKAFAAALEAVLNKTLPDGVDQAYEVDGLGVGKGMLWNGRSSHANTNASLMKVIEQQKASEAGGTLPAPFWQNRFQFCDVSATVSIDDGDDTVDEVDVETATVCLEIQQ
# [3] = molecular target: AMP-activated protein kinase, AMPK (Homo sapiens) (UniProt P54646+O43741+P54619+Q9UGJ0+Q9Y478+Q13131+Q9UGI9); test: AMP-dependent Kinase enzyme assay. An in vitro enzyme assay that detects ADP turnover that is directly proportional to AMPK activity. This uses naive AMPK that is activated during the assay with MK-8722; type: functional; conditions: 30 µM
# [4] = molecular target: Sialic acid-binding Ig-like lectin 9 (Homo sapiens) (UniProt Q9Y336); test: Hs-Siglec9 ALPHAscreen SOP 20170721; conditions: 10 µM
# [5] = test system: Trypanosoma cruzi; test: Trypanosoma cruzi phosphomannomutase and mannose-1-phosphate guanylyltransferase assay; type: functional; conditions: 10 µM
# [6] = molecular target: T2, Arginase-2, mitochondrial (Homo sapiens) (UniProt P78540); test: in vitro enzyme assay to detect the production of urea directly proportional to the activity of Arginase II; type: functional; conditions: 33.3 µM; further: in the data most compounds retested in dose-response had high values
# T2 sequence (whole entry): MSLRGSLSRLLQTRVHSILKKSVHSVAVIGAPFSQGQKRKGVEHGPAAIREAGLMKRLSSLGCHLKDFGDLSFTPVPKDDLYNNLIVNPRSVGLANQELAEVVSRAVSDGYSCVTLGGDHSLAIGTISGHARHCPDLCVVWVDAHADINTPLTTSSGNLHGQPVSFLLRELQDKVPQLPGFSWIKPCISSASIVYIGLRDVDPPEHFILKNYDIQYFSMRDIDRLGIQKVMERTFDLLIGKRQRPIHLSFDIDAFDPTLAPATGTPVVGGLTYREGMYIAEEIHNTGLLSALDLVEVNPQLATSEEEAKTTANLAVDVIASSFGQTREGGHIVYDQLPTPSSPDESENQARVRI
# [7] = molecular target: T3, Proteasome subunit beta (Trypanosoma cruzi) (UniProt O96673); test: Trypanosoma cruzi proteasome chymotrypsin-like activity (TcProtChymo) assay.; further: in the data most compounds retested in dose-response had high values; type: functional; conditions: 9.37 µM
# T3 sequence (whole entry): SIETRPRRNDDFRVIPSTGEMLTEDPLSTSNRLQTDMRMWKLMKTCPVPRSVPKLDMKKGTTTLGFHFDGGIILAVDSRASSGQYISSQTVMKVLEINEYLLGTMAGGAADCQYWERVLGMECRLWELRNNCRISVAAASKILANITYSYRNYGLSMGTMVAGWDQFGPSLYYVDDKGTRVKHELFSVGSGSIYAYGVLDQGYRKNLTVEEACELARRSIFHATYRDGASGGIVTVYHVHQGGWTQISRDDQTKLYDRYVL
# [8] = species: Homo sapiens; test: To identify inhibition of the IFN signalling (Jak-Stat) pathway via expression of an eGFP reporter gene under the control of an IFN-stimulated response element (ISRE) containing MxA promoter.; type: functional; conditions: 30 µM
# [9] = molecular target: T4, Tyrosyl-tRNA synthetase, putative (Trypanosoma cruzi (strain CL Brener)) (UniProt Q4DSP6); test: Trypanosoma cruzi tyrosyl tRNA synthetase (TcYRS) _High Tyrosine SOP; type: functional; conditions: 30 µM; further: in the data most compounds retested in dose-response had high values
# T4 sequence (whole entry): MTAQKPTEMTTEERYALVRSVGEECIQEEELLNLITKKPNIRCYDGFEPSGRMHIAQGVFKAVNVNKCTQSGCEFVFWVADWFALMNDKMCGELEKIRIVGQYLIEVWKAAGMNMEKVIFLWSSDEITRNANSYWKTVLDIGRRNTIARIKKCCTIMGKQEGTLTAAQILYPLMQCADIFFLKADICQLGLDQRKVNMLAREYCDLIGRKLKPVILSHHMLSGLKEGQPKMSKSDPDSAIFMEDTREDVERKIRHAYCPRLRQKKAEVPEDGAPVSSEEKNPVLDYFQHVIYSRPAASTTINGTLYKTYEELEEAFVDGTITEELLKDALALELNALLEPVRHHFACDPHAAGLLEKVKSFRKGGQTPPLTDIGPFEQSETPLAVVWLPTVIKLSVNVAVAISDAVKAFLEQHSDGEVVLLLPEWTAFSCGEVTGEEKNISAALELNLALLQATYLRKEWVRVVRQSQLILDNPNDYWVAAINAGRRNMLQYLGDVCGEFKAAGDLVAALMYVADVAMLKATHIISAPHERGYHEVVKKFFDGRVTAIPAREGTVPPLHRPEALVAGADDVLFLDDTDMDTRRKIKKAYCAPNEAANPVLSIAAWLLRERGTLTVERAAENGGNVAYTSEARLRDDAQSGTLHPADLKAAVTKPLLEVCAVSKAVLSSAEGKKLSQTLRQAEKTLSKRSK
# [10] = molecular target: T4, Tyrosyl-tRNA synthetase, putative (Trypanosoma cruzi (strain CL Brener)); test: Trypanosoma cruzi tyrosyl tRNA synthetase (TcYRS) SOP; type: functional; conditions: 30 µM
# [11] = molecular target: Chromo domain-containing protein 1 (Saccharomyces cerevisiae (strain ATCC 204508 / S288c) (Baker's yeast)) (UniProt P32657); test: ScCHD-1 Enzyme Inhibition Assay; type: functional; conditions: 30 µM; further: in the data most compounds retested in dose-response had high values
# Chain of Chromo domain-containing protein 1 (Saccharomyces cerevisiae (strain ATCC 204508 / S288c) (Baker's yeast)) (P32657 whole entry, the tested form may be a part): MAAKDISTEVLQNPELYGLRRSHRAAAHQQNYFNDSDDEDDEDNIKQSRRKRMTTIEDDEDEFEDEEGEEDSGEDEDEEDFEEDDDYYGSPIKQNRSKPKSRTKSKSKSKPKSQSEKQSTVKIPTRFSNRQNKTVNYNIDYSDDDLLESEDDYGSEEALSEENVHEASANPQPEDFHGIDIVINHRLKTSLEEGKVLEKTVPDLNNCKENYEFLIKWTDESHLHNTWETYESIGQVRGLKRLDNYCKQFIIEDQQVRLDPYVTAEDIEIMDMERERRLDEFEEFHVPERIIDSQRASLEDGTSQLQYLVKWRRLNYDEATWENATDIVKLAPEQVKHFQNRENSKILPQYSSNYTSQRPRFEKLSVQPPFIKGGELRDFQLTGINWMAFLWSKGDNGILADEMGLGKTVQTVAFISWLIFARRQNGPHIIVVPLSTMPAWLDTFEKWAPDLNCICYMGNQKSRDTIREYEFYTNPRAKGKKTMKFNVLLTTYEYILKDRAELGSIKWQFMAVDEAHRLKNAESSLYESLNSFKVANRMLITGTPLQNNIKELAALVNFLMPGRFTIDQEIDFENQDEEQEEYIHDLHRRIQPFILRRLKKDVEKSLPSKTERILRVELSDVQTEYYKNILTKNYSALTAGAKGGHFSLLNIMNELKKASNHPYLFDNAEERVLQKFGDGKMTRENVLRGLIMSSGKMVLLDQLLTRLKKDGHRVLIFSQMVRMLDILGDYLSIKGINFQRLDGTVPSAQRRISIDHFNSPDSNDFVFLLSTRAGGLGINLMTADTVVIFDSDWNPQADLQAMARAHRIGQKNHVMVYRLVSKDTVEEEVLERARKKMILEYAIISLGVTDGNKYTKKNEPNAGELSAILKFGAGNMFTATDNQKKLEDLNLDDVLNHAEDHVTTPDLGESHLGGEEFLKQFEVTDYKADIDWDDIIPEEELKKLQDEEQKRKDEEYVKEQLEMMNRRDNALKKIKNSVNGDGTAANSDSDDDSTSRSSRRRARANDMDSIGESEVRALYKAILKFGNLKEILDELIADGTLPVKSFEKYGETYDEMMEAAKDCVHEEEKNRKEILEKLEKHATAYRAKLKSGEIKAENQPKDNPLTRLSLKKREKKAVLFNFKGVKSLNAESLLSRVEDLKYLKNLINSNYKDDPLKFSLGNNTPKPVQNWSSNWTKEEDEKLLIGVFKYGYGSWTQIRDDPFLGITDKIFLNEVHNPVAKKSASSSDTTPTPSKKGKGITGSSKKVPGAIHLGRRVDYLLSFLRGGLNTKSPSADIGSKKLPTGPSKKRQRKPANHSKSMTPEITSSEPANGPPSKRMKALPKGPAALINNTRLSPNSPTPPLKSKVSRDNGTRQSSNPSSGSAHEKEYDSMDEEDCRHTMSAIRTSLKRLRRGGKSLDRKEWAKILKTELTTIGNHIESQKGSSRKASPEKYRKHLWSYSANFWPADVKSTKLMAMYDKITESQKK
# Chain of Sialic acid-binding Ig-like lectin 9 (Homo sapiens) (Q9Y336 whole entry): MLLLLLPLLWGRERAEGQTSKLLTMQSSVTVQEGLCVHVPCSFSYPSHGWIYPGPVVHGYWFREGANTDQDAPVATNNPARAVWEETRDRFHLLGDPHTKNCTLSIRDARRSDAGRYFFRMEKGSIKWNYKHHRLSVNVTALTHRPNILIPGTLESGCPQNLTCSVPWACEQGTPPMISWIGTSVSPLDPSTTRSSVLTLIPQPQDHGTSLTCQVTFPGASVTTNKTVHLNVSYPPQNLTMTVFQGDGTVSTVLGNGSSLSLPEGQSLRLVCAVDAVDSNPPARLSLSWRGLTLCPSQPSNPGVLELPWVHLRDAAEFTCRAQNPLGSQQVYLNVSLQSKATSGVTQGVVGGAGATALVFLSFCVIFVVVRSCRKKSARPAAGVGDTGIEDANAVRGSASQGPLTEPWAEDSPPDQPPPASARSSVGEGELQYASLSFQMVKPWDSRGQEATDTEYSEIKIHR
# Chain of Protein translocase subunit SecA (Escherichia coli (strain K12)) (P10408 whole entry): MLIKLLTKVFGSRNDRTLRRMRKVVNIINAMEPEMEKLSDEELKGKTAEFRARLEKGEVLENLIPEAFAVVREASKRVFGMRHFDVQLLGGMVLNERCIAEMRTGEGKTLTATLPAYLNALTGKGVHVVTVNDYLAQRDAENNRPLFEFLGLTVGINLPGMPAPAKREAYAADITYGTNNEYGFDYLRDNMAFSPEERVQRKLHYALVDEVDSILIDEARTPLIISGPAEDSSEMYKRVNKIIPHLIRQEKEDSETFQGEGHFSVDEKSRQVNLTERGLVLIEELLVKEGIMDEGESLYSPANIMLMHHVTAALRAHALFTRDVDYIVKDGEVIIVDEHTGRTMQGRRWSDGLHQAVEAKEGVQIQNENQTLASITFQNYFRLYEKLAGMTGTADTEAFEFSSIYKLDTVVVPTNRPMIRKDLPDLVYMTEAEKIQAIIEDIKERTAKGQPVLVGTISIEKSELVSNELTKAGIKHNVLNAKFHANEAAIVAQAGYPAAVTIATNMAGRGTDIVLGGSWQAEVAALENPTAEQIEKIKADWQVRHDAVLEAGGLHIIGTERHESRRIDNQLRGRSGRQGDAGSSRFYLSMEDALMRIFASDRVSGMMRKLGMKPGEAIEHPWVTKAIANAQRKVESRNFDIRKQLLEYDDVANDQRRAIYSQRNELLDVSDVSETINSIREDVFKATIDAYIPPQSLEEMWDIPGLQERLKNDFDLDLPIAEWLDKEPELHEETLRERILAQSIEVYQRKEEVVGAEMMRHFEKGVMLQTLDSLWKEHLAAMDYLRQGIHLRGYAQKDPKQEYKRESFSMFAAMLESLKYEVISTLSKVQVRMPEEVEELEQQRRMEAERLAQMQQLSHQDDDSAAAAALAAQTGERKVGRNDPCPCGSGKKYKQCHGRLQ
Structure (SMILES),Percent Effect [1] [%],Percent Effect [2] [%],Percent Effect [3] [%],Percent Effect [4] [%],Percent Effect [5] [%],Percent Effect [6] [%],Percent Effect [7] [%],Percent Effect [8] [%],Percent Effect [9] [%],Percent Effect [10] [%],Percent Effect [11] [%]
Cc1ccc2oc(CNC(C)c3nnc4n3CCCC4)cc2c1 (configuration not stated),-2.09,-10.8,-8.92,-1.29,0.781,-2.5,10.6,17.8,11.9,15.8,1.91
CNC(=O)CCCNCc1c(C(C)C)nn(C)c1N(C)C,-1.38,0,-11.4,-8.3,-2.15,2.52,0.761,-13.6,-2.46,-1.24,5.41
Cc1cccc(CN(Cc2ccc(C)o2)C2CC(C)(C)NC(C)(C)C2)n1,-4.93,9.46,9.39,-2.48,-6.13,-3.48,10.8,1.42,3.23,3.9,-0.669
O=C(c1ccc(F)cc1)N1C[C@@H]2OCCN(c3ncccn3)[C@@H]2C1,-5.16,5.33,3.73,9.86,-5.02,-19.9,5.98,-2.35,2.08,15,-9.01
COc1ccc(NC(=O)C(c2cccc(F)c2)N2CCOCC2)cc1 (configuration not stated),-1.48,0,4.04,2.98,-5.75,3.55,13.5,0.224,6.38,10.4,-3.15
O=C(Cc1cccc(F)c1)N1CCCCC1c1ccn2ccnc2n1 (configuration not stated),-5.83,-4.05,14.6,3.14,-3.16,-4.41,5.3,10.2,-4.3,-9.09,-10.5
CC(C)Oc1ncnc2c1CCN(Cc1cccs1)CC2,3.01,0,24.6,8.66,-0.193,-43.9,3.76,8.59,6.25,10,-1.96
O=C(CN1CCCC1Cn1cccn1)NC1CCOCC1 (configuration not stated),-0.811,0,-3.32,-1.02,0.772,-2.38,13.6,-13.8,1.59,-12.2,-2.17
Cc1cc(C)c(CNC(=O)NCC2CCCO2)c(=O)[nH]1 (configuration not stated),-9.94,2.63,3.27,0.242,-5.64,-2.3,-2.17,19.5,-3.43,-2.44,2.35
COc1ccc(Cl)cc1C(=O)N1CCCC(n2nc(C)nc2C)C1 (configuration not stated),-3.26,0,9.49,-8.91,-6.33,-3.8,-4.5,16.6,-2.46,-3.8,2.53
O=C(O)c1coc(COc2cccc(F)c2)n1,-5.01,16.2,-4.57,33.9,5.77,19.6,18.4,-3.93,5.38,16.1,-12.4
COc1ccc(CN2C[C@@H](OCc3csc(C)n3)[C@H]3COC[C@H]32)cc1,-4.6,2.74,-10.5,0.865,-2.78,-0.399,2.65,-6.15,2.08,8.64,-3.52
Cc1cccc(N2CC[C@@H]3CN(C(=O)c4ccco4)CCO[C@@H]3C2)n1,-3.29,10.7,10.8,3.1,-3.15,4.89,9.78,6.1,7.45,14.1,-6.54
O=C([C@H]1C[C@@H]2CCN(C3CCOCC3)C[C@@H]2O1)N1CCOCC1,4.05,5.33,-5.76,14.3,-3.48,-54.7,16.8,-8.99,7.29,12.5,-5.71
COc1ccc(C)cc1CNCc1ccc(-n2nc(C)cc2C)nc1,0.678,10.5,3.46,0.511,-2.82,1.15,12.2,22.1,3.43,17.1,-9.32
CSC(C)(C)CNC(=O)NCCC1CCN(C)CC1,-2.34,2.67,-5.7,-5.29,0.487,-1.56,2.96,11.5,1.64,6.17,1.16
CN(C)C(=O)[C@@H]1CCO[C@@H]2CCN(CCc3ccccc3)C[C@@H]21,-1.12,10.8,-3.68,0.659,2.15,38.8,9.21,0.342,-4.95,15.8,-6.78
CN1C(=O)CC(c2cnn(C)c2)C12CCN(C(=O)C1CC=CC1)CC2 (configuration not stated),-3.3,-2.7,6.7,5.51,-2.25,-2.23,7.2,-12.6,-1.08,-2.56,9.24
O=C(CCn1ccccc1=O)Nc1ccc(F)c(Cl)c1,-5.08,8.11,-4.38,0.784,-2.44,3.72,10.7,-1.47,4.3,6.17,-7.68
Cc1nc(C)c2c(n1)CCN(C(=O)CC1CC1)CC2,3.82,10.8,4.71,-10.8,-5.57,2.87,21.2,10.2,3.24,12.8,-3.91
CC(C)N1CCC(NCc2cccnc2N(C)C)CC1,-6.06,5.33,-3.18,0.114,0.487,2.6,7.15,0.898,-0.546,8.64,-4.8
CCN1CCOC(CNCc2ccccc2OCc2ccccn2)C1 (configuration not stated),-2.71,5.26,-13,-5.97,-4.39,3.24,9.56,9.07,6.4,13.6,-8.14
